The record followed here is PubChem BioAssay.

Active and inactive are the calls of the source.

The test system of assay [1] is Plasmodium falciparum Sir2 (PF13_0152, Sir2A). In words: Plasmodium falciparum Sir2A binding compounds – biochemical, small-molecule microarray, 635 nm fluorescence, primary screen (AID 1098).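 Further: score merges spot fluorescence intensity with its signal-to-noise ratio.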 To be noted: fluorescence 635 nm, higher = more signal.
Assay [2] is described as follows: probe aDKK1 binding to arrayed compounds – biochemical, biotinylated probe, 635/667 nm fluorescence, primary screen (AID 1099).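 Further: score merges 667nm spot fluorescence with signal to noise across triplicate slides; reference of the scale not given here.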 To be noted: small-molecule microarray, higher = more signal.
Assay [3] is described as follows: probe aCHRDL2 binding to arrayed compounds – biochemical, biotinylated probe, 635/667 nm fluorescence, primary screen (AID 1100). To be noted: small-molecule microarray, higher = more signal.
Assay [4] in a line: change in splice reporter luminescence, either direction, cell-based, HEK293, spliceosome inhibition project, primary screen (AID 1101).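 Further: HEK293 cells carrying a splicing-competent luciferase reporter gene; test concentration not given here.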 To be noted: HEK293 splicing luciferase reporter, 24 h, higher = more signal, called active from +8 up or from −8 down.
Assay [5] addresses Fibroblast growth factor 10 (Homo sapiens) (UniProt O15520). The assay is described as follows: compounds binding fibroblast growth factor 10 – biochemical, small-molecule microarray, 635 nm fluorescence, primary screen (AID 1102). To be noted: FGF10 binding, fluorescence 635 nm, higher = more signal.
The test system of assay [6] is glycogen synthase kinase-3 (GSK3A per assay name; protocol says GSK3B). The assay is described as follows: compounds binding glycogen synthase kinase-3 – biochemical, small-molecule microarray, 635 nm fluorescence, GSK3A, primary screen (AID 1103). Further: the record names both GSK3A and GSK3B. To be noted: fluorescence 635 nm, higher = more signal.
Assay [7] deals with Epidermal growth factor receptor (Homo sapiens) (UniProt P00533). In words: compounds binding epidermal growth factor receptor – biochemical, small-molecule microarray, 635 nm fluorescence, primary screen (AID 1104).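 Further: score merges 667 nm emission intensity with spot signal to noise over triplicate slides.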 To be noted: EGFR binding, higher = more signal.
Epidermal growth factor receptor (Homo sapiens), sequence (P00533 whole entry, looked up): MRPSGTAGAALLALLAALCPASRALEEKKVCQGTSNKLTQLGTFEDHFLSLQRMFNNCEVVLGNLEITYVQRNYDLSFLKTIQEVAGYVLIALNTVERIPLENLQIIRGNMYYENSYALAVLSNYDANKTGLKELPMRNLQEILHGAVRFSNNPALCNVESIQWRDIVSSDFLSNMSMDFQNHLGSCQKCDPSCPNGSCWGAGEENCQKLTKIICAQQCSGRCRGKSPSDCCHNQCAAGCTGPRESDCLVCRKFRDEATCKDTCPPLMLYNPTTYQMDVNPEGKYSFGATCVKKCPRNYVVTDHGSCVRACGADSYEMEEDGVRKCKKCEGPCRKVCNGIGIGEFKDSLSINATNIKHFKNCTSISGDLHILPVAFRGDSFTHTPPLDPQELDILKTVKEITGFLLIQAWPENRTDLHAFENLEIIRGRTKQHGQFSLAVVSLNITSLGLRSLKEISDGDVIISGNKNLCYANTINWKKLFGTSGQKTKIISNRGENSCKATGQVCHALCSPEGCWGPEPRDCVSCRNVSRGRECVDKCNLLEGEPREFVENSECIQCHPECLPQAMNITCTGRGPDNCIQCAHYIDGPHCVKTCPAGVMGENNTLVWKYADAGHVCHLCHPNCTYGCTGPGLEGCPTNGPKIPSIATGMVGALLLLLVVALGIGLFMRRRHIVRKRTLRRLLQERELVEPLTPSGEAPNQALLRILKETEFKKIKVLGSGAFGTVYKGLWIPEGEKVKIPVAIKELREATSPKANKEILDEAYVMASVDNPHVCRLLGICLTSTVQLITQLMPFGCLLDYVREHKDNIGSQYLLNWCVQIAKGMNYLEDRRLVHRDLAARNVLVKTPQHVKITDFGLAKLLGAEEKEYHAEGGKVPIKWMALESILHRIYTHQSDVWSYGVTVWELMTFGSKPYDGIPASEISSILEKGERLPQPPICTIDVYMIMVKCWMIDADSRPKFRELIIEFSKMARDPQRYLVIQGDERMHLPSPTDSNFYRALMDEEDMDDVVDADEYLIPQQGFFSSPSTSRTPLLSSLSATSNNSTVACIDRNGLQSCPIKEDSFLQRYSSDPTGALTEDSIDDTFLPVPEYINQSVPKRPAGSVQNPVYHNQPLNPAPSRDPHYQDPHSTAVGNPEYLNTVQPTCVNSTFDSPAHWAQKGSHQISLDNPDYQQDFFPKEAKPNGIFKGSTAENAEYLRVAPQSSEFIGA
For assay [8], the target named is Follistatin-related protein 3 (Homo sapiens) (UniProt O95633). In words: compounds binding follistatin-related protein 3 – biochemical, small-molecule microarray, 635 nm fluorescence, primary screen (AID 1105).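 Further: score merges emission near 667 nm and signal to noise per printed spot across three slides.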 To be noted: FSTL3 binding, higher = more signal.
Follistatin-related protein 3 (Homo sapiens), sequence (O95633 whole entry, looked up): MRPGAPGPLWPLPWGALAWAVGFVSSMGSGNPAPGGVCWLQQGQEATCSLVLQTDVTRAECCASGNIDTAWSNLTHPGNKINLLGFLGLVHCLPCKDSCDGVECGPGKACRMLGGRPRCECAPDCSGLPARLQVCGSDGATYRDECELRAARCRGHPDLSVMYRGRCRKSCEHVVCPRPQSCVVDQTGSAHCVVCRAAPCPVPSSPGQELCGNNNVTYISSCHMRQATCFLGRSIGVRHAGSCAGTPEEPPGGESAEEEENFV
Assay [9] has as its target Dickkopf-related protein 1 (Homo sapiens) (UniProt O94907). The assay is described as follows: small molecules binding DKK1 protein – biochemical, small-molecule microarray, 635 nm fluorescence scan, primary screen (AID 1106).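 Further: score merges emission near 667 nm with signal to noise over three replicate slides.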 To be noted: higher = more signal.
The test system of assay [10] is Inhibin beta A chain (activin A). In words: small molecules binding activin A – biochemical, small-molecule microarray, 635 nm fluorescence scan, primary screen (AID 1107).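 Further: mouse activin A protein probed at 4.33 µg/mL on printed slides; score merges bound-protein fluorescence near 667 nm with spot signal-to-noise.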 To be noted: INHBA, higher = more signal.

Dickkopf-related protein 1 (Homo sapiens), sequence (O94907 whole entry, looked up): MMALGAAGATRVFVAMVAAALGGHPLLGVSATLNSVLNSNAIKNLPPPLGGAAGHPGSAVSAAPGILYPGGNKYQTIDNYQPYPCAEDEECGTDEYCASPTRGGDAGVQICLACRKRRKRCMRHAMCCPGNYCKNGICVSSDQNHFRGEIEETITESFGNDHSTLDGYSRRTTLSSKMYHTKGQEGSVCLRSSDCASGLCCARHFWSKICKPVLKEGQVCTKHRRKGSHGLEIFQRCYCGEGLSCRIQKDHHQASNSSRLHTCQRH
Fibroblast growth factor 10 (Homo sapiens), sequence (O15520 whole entry, looked up): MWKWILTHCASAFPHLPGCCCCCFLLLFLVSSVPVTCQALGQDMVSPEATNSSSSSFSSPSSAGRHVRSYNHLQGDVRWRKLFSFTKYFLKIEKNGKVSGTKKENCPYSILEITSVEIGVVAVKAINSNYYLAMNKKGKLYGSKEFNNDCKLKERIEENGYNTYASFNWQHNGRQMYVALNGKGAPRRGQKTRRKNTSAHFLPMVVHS

For `COC(=O)[C@@]1(CCC(=O)OC(C)(C)C)N=C(c2ccc(OCCCO)cc2)O[C@H]1c1ccccc1CN=[N+]=[N-]`, the composite z-score is 1.3 in [1]; 0.425 in assay [2]; 0.87 in [3]; -0.035 in assay [5]; -0.546 in assay [6]; -0.827 in [7]. The composite z-score in assay [8] was 0.157; in assay [9], -0.346; in assay [10], 0.282. Besides, the z-score in [4] was 1.29 (inactive).

As to `C=C(COC)C(=O)CC[C@@H](OC(C)=O)c1ccc(OCCO)cc1`, the composite z-score in assay [1] was 1.09; in assay [2] it was 0.237; in assay [3], 0.523; in assay [5], 0.977; in assay [6], 0.186; in [7], -0.484. The composite z-score in assay [8] was 0.278; in [9], -0.0393; in assay [10] it was 1.42. Further, the z-score in assay [4] was 2 (inactive).

`C=CCNC(=O)[C@@H]1[C@H]2C(=O)O[C@H](c3ccccc3)[C@H](c3ccccc3)N2[C@H](c2ccc(O)cc2)[C@@]12C(=O)Nc1ccc(C#CC3(O)CCCCCC3)cc12`: the composite z-score was 1.1 in [1]; -0.0065 in assay [2]; -0.0122 in assay [3]; 0.746 in assay [5]; -0.206 in assay [6]; 0.348 in assay [7]. In addition, the values for the composite z-score in [8], in [9] and in assay [10] were 0.196, 0.446 and -0.195, respectively. Also, the z-score in assay [4] was 0.405 (inactive).

For the compound `Cc1ccc(F)cc1S(=O)(=O)N[C@@H]1CCN(Cc2ccc3c(c2)OCO3)C1`, the composite z-score in [1] was 0.0014; in assay [2], -0.247; in assay [3] it was -0.289; in assay [5], -0.24; in assay [6], -0.191; in assay [7], 0.0122. The composite z-score is -0.272 in [8], 0.537 in assay [9] and 0.528 in assay [10]. For the same compound, the z-score in assay [4] was -0.0924 (inactive).

For the compound `Cc1ccccc1C(O)C1C=CC2C(=O)N(c3ccccc3)C(=O)C2N1Nc1ccccc1F` (stereo not given), the composite z-score in assay [1] was found to be 1.31; in assay [2], 0.938; in assay [3], 1.23; in [5], 0.77; in [6], 0.45; in assay [7], 0.153. Besides, the composite z-score in assay [8] is 0.836; in assay [9] it was -0.6; in [10], 1.04. In addition, the z-score in [4] was 0.476 (inactive).

In the case of `CCOC(=O)C1=CC[C@@H](c2ccccc2Cl)N(S(=O)(=O)c2ccc(C)cc2)[C@H]1c1cccc(OC)c1`, the composite z-score in assay [1] was 0.662; in assay [2], -0.0972; in assay [3], -0.335; in assay [5], 0.331; in assay [6] it was 0.269; in [7], -0.055. Also, the composite z-score in [8] is 0.536; in assay [9], -0.237; in [10] it was 0.406. Further, in assay [4], the z-score is 0.751 (inactive).

In the case of `COC(=O)[C@@]1(Cc2ccccc2)[C@@H]2[C@@H](CC(=O)[C@H]2CC(=O)C(=O)N(C)C)CN1C(=O)c1ccccc1`, the composite z-score was 1.05 in assay [1]; 0.0889 in assay [2]; 0.929 in [3]; 0.225 in assay [5]; -0.901 in [6]; -0.185 in [7]. Moreover, the figures for the composite z-score in [8], in assay [9] and in assay [10] were -0.0272, -0.782 and 0.988, respectively. Besides, the z-score in assay [4] was -0.155 (inactive).

As for `C[N+](C)(C)CCCCCCNC(=O)[C@H]1C[C@H]2C(=O)NCC(=O)N2[C@H]1c1cccc(OCCO)c1`, the composite z-score was 1.75 in assay [1]; -0.149 in assay [2]; 0.0218 in assay [3]; 0.439 in assay [5]; 0.548 in assay [6]; 0.228 in [7]. Besides, the figures for the composite z-score in [8], in assay [9] and in [10] were 0.969, 1.28 and 0.169, respectively. The z-score in [4] was -0.34 (inactive).

As to `C=CCC(OC(C)=O)[C@@H]1[C@@H](N(Cc2ccc(-c3cccc(C(F)(F)F)c3)o2)C(=O)c2cccc3ccccc23)c2cc(OCCCO)ccc2N1C(=O)c1ccc2ccccc2n1` (stereo not given in full), the composite z-score in assay [1] was 0.765; in [2], -0.262; in assay [3], 0.52; in [5], 0.0448; in assay [6], -0.684; in assay [7], -0.117. In addition, the composite z-score in assay [8] was 0.113; in assay [9], 0.144; in [10] it was 1.47. Also, the z-score in [4] is -1.29 (inactive).

For `COC(=O)c1c(CC[C@@H](CO)NC(=O)N[C@@H](Cc2ccccc2)Cn2cc(-c3cncn3C)nn2)oc(C(C)=O)c1C(=O)OC`, the composite z-score in [1] is 0.942; in [2], -0.193; in assay [3], -0.192; in assay [5], 0.481; in assay [6], 0.352; in assay [7] it was -0.913. The composite z-score in assay [8] was 0.367; in assay [9] it was -0.376; in assay [10] it was -0.721. Moreover, the z-score in [4] was -1.71 (inactive).

Take `CC#CCO[Si](C#CCCCCCC)(C(C)C)C(C)C`: the composite z-score in assay [1] is 1.5; in assay [2] it was -0.32; in [3], 1.21; in assay [5] it was -2.46; in assay [6], -0.719; in [7], -2.07. Further, the composite z-score in [8] is -2.09; in assay [9], -3.48; in assay [10], -2.74. The z-score in assay [4] is 0.176 (inactive).

For the compound `C=CCC(OC(C)=O)[C@@H]1[C@@H](N(Cc2cccc3ccccc23)C(=O)c2ccc(-c3ccccc3)cc2)c2cc(OCCCO)ccc2N1C(=O)c1ccc2ccccc2n1` (stereo not given in full), the composite z-score in [1] was 0.0273; in assay [2], 0.052; in assay [3], 0.265; in assay [5] it was 0.186; in [6] it was 0.159; in assay [7], -0.0618. For the same compound, the composite z-score in assay [8] turned out to be 0.389; in [9], 0.19; in assay [10], 1.31. The z-score in assay [4] was -0.395 (inactive).

For the compound `COCCOC(=O)N1C(=O)[C@@]2(c3cc(C#CCCO)ccc31)[C@H](C(=O)N1CCN(c3ncccn3)CC1)[C@H]1C(=O)O[C@H](c3ccccc3)[C@H](c3ccccc3)N1[C@@H]2c1ccc(O)cc1`, the composite z-score in assay [1] is 1.3; in [2] it was -0.499; in assay [3] it was -0.345; in assay [5], 1.16; in assay [6], 1.01; in assay [7], 0.368. Also, the composite z-score is 0.698 in assay [8], -0.0017 in assay [9] and -0.242 in [10]. For the same compound, in [4], the z-score is 0.894 (inactive).

As to `CCOC(=O)C1=C(C(=O)OCC)N(S(=O)(=O)CC[Si](C)(C)C)[C@H](c2ccccc2)CC1`, the composite z-score in assay [1] was 0.461; in [2], 0.879; in [3] it was 0.845; in [5] it was 0.8; in assay [6], 1; in [7] it was 0.313. Also, the composite z-score in [8] is 0.971; in assay [9], -0.111; in assay [10], 0.955. The z-score in [4] was 0.37 (inactive).
